High-throughput results as filed in PubChem.
Compounds with a hit are over-represented: about 7.8% of the library has one in this group of screens.
HCMV antiviral = inhibitors of human cytomegalovirus; HFF cells, HCMV-luciferase reporter, 72 h; hits give low values; activity change, negative = inhibition, % at 57.5 µM; 410,000 compounds, 4.5% hits; AID 1259415; in the data active = activity change below about -60%; inconclusive = no clear call, values can overlap the other calls; inactive = above about -39%
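Compounds were evaluated in HFFs infected with an HCMV luciferase reporter virus (MOI 1 PFU/cell). Luciferase in lysates collected 72 h post infection served as the replication measure.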
HCV inh = HCV inhibition. 340,000 compounds, 3.4% hits. AID 651820. Potency, µM (titrated, usually from 41.8 µM), without a hit: top-dose activity change, negative = inhibition, actives largely listed as inhibitors. Huh7.5.1 HCVcc-Cre infection, luciferase reporter, 44 h; active = well fitted inhibition curve with a large enough effect; inconclusive = small, poorly fitted or top-dose-only effect, or another doubt; inactive = no such curve, though single readings can be large or run the other way; also: potency is read from the fitted curve at half-maximal effect
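After 44 h co-culture of compound, cells and HCVcc-Cre (~0.5 moi), substrate is added for 15 min at room temperature and luciferase measured over 15 sec. Cells were seeded at 1,000/well and pre-cultured 4 h.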
MARV entry inh = Marburg virus entry inhibition | Marburg virus pseudotyped entry inhibition, cell reporter | Potency, µM (highest dose often 37.8 µM), without a hit: top-dose activity change, negative = inhibition, most hits filed as inhibitors | 300,000 compounds, 1.8% hits | AID 540276; calls by dose curve; tested in HEK293 cells; also: potency is read from the fitted curve at half-maximal effect
Lassa entry inh = Lassa virus entry inhibition. AID 540256. Lassa virus pseudotype entry inhibition, cell reporter. Potency, µM (doses to about 37.9 µM), without a hit: at the top dose activity change, negative = inhibition, actives largely listed as inhibitors. 300,000 compounds, 1.2% hits; calls by dose curve; tested in HEK293 cells; also: potency is read from the fitted curve at half-maximal effect; nearly all actives have a fitted effect of over 50% in size
VACV Venus inh = inhibitors of vaccinia virus (Venus reporter). Vaccinia virus Venus reporter expression, fluorescence. Potency, µM (top dose mostly 36.5 µM), for inactives: top-dose activity change, negative = inhibition, usual class: inhibitors. 330,000 compounds, 0.46% hits. AID 720580; calls by dose curve; tested in A549 cells; also: potency is read from the fitted curve at half-maximal effect; nearly all actives have a fitted effect of over 30% in size
VACV mCherry inh = inhibitors of vaccinia virus infection (mCherry reporter signal). Vaccinia virus mCherry reporter infection, fluorescence. 310,000 compounds, 0.63% hits. Potency, µM (series often up to 36.5 µM), without a hit: top-dose activity change, negative = inhibition, hits mostly inhibitors; calls by dose curve; tested in A549 cells; also: potency is read from the fitted curve at half-maximal effect; nearly all actives have a fitted effect of over 35% in size
* = called active by the depositor; i = inactive; ? = inconclusive; / = no result shown; ! = not active in a repeat; [ ] = remark or other dose. % is scaled to controls: 0 for no effect and ±100 for the full control effect.

SMILES | HCMV antiviral | HCV inh | MARV entry inh | Lassa entry inh | VACV Venus inh | VACV mCherry inh
CCC(=O)NCCc1cc2ccc(C)cc2[nH]c1=O | 4 | ? | / | / | -3% | -18%
Fc1cccc(F)c1/C=N/Nc1ccccn1 | -31 | -5% | / | / | / | /
COc1ccc(-c2nc(CNS(=O)(=O)c3ccc(F)cc3)cs2)cc1 | -73* | / | -20%[46.1 µM] | ? | -18% | -21%
CC(C)c1ccc(NC(=O)C2Cc3c(-c4ccco4)ccnc3O2)cc1 (stereo not given) | -37 | / | / | / | -10% | 4%
COc1ccc(-c2cc(-c3ccccc3)n3ncnc3n2)cc1 | 11 | ? | ? | -23% | -19% | i
COc1cc(N(C)C)ccc1C=c1c2ccccc2n2c1cc(-c1ccccc1)[n+]2C | -99* | 10µM* | ? | ? | -10% | -22%
COc1ccc(Cn2nnnc2CN(Cc2cc3ccc(C)cc3[nH]c2=O)C2CCCC2)cc1 | -26 | 10µM* | ? | ? | ? | -13%
CCSc1ccc([C@@H]2[C@@H]3C(=O)N(CC)C(=O)[C@@H]3[C@]3(C(=O)OC)CCCCN23)cc1 | -27 | 0.71µM* | / | / | -23% | -14%
CC(NC(=O)CCC(=O)Nc1ccccc1O)c1ccccc1 (stereo not given) | -2 | 9% | -5%[46.1 µM] | -14% | -17%[7.34 µM] | -4%[7.34 µM]
O=C(Nc1cc(C(F)(F)F)ccc1F)C1CCCCC1 | -106* | 23% | ? | 20% | / | /
CCOc1ccc2[nH]c(=O)c(CN(Cc3nnnn3Cc3ccco3)C3CCCCC3)cc2c1 | -3 | ? | 10µM* | ? | -18% | /
Nc1cc2nsnc2cc1Br | -107* | ? | ? | -47% | ? | ?
CCn1c2ccccc2c2cc(NC(=O)COC(=O)c3ccccc3O)ccc21 | -16 | 11µM* | -26%[46.1 µM] | ? | 2% | -2%
Cc1cc(/C=C2\SC(=S)N(Cc3ccco3)C2=O)c(C)n1-c1ccccc1 | -67* | ? | ? | ? | -7% | i
O=[N+]([O-])c1ccc2nc(N3CCCC3)sc2c1 | 62 | ? | / | / | / | /
CN(C)c1ccc(C=c2c3ccccc3n3c2cc(-c2ccccc2)[n+]3C)cc1 | -99* | ? | 2.8µM* | 2.8µM* | 252% | 87%
CCn1c(-c2cccnc2)nc2cc(NC(=O)COC)cc(C(=O)N3CC[C@@H]4CCCC[C@H]4C3)c21 | / | / | / | / | -6% | -15%
CC(CNc1ccccc1O)C(=O)O (stereo not given) | ? | -6% | 3% | -4% | 89µM* | 4.5µM*
Cc1ccc(C(=O)OC[C@H]2O[C@H](Cl)C[C@H]2OC(=O)c2ccc(C)cc2)cc1 | / | / | 1%[14.2 µM] | / | / | /
Cc1ccc(-c2nc(-c3ccccn3)no2)cc1Cl | -64* | -22% | ? | 1.4µM* | -14% | -13%
CC(C)C(=O)NCC1CCC2(CCN(Cc3ccc(-c4cccc(Cl)c4)o3)CC2)O1 (stereo not given) | / | / | / | / | -5% | i
N#C/C(=C\c1ccc(O)cc1)C(=O)O | -73*! | 1.1µM* | / | / | -18% | 10%
COc1ccc(C2c3c(n(C)c4ccccc34)C(=O)N2CC(=O)Nc2cccc(Cl)c2C)cc1 (stereo not given) | 0 | / | / | 0%[46.1 µM] | -12% | i
CC1=Nc2ccccc2N=C(NC(=O)CSC(=S)N2CCN(C)CC2)C1c1ccccc1 (stereo not given) | 99 | -9% | ? | -14% | -9% | -24%
CCC1CCCCN1S(=O)(=O)c1ccc(NC(=O)c2ccncc2)cc1 (stereo not given) | ? | / | ? | ? | ? | -15%
SMILES | HCMV antiviral | HCV inh | MARV entry inh | Lassa entry inh | VACV Venus inh | VACV mCherry inh
COc1cccc(/C=N/NC(=O)C(C)n2nc(C)c([N+](=O)[O-])c2C)c1O (stereo not given) | 107 | ? | ? | ? | ? | ?
CN(C)c1ccc(C=c2c3ccccc3n3c2c2c([n+]3C)CCCC2)cc1 | -99* | ? | 4.5µM* | 7.9µM* | 6.3µM* | 3.2µM*
CCOC(=O)/C=C1\NC(C)(C)CC2=C1CC(O)=C(OC)C2 | / | / | 8% | / | / | /
CC(=O)[C@H]1CC[C@H]2[C@@H]3C=CC4=CC(=O)CC[C@@]4(C)[C@@H]3CC[C@]12C | 17 | 0.56µM* | / | / | ? | -13%
O=C(COc1ccc(S(=O)(=O)N2CCOCC2)cc1)N1CCN(Cc2ccc3c(c2)OCO3)CC1 | -61* | ? | -25% | -7% | / | /
CN1N=C(C(=O)N2CCOc3ccc(CN4CCCC(C(=O)c5cccnc5)C4)cc3C2)CCC1=O (stereo not given) | / | / | / | / | -7% | -12%
O=c1cc(-c2ccccc2)nc2cc(-c3ccc(F)cc3)[nH]n12 | 44 | 0% | ? | ? | ? | -26%
COc1ccc(S(=O)(=O)n2nc(C)c(S(=O)(=O)N3CCCCCC3)c2C)cc1OC | 4 | / | / | 29%[46.1 µM] | -10% | -6%
Cc1cccc(C(=O)OCC(=O)NC(=O)NC2CCCCC2)c1 | -4 | / | / | / | -14% | -1%
Cc1ccc(Cl)cc1Nc1nn2c(=O)c3ccc(C(=O)NCc4cccs4)cc3nc2s1 | -98* | / | / | -27%[46.1 µM] | ? | ?
CCNCc1nc2cc(Cl)ccc2c(=O)[nH]1 | -69* | -25% | -7% | 0% | -20% | -11%
Cc1cc(C)c2c(CC(=O)NC(C)C)coc2c1 | -61* | 11% | -18%[46.1 µM] | -1% | 1% | -1%
CCOC(=O)C1C(c2ccc(C(=O)O)cc2)NC(=O)NC1(O)C(F)(F)F (stereo not given) | -72* | 15% | 6%[46.1 µM] | -2% | -6% | -15%
CCCN(Cc1cc2cc(C)ccc2[nH]c1=O)C(=O)c1cccc(Cl)c1 | -9 | / | 10%[46.1 µM] | ? | -16% | -20%
Cc1ccc(S(=O)(=O)NC2CC(C)(C)NC(C)(C)C2)c(C)c1C | -22 | ? | -30% | 2% | -14% | -2%
CCS(=O)(=O)c1ncc(N(Cc2ccco2)Cc2ccccc2F)c(C(=O)Nc2cccc(Cl)c2)n1 | -29 | / | -11%[46.1 µM] | ? | -10% | -17%
COc1cccc(C2c3[nH]c4ccccc4c3C[C@H]3C(=O)N(c4ccccc4C(=O)N4CCC[C@H]4C(=O)O)C(=O)N23)c1 (stereo not given in full) | 34 | 2.2µM* | / | / | 5% | 7%
C=CCOC1=CS(=O)(=O)N(Cc2ccc(Br)cc2)c2ccc(Br)cc21 | 16 | 20µM* | / | / | -15% | ?
Cc1ccc(S(=O)(=O)N(C)c2ccc(OCC(=O)Nc3nc4c(ccc5ccccc54)s3)cc2)cc1 | 24 | ? | 1.4µM* | 2% | -6% | i
Cc1ccc(Cn2c(O)c(N=NC(=S)Nc3ccccc3F)c3cc(S(=O)(=O)N4CCOCC4)ccc32)cc1 | 0 | ? | / | / | / | /
COc1ccc2c(c1)c1c(c(=O)n(-c3cccc(C)c3)c(=O)n1Cc1cccc(Cl)c1)n2C | -67* | / | / | 1%[46.1 µM] | -12% | -11%
Cn1c(=O)c2c(SCc3cccnc3)nc(CC(C)(C)C)nc2n(C)c1=O | -36 | -16% | / | / | -5% | -1%
COc1cc2c(NC3CCN(C)CC3)nc(N3CCCN(C)CC3)nc2cc1OCCOCCN(C)C | / | / | / | / | -20% | -23%
